IDE exosite inh – exo-site inhibitors of human insulin-degrading enzyme; z-score at 20 µM; purified IDE, FL-6b probe fluorescence polarization; active compounds read low; P14735; hit rate 6.3% among 17,000;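 active = z-score of -3 or lower, meaning strong loss of probe binding signal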;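 note: His-tagged human IDE residues 42-1019 made in E. coli with 30 nM FL-6b probe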
* hit, by the source's call; ! = not confirmed by another sample. This excerpt belongs to a sample that is enriched for hits.

SMILES	IDE exosite inh
O=C(c1ccc(F)cc1)N1CCCCN2[C@H](CO)[C@H](c3ccc(/C=C/c4ccccc4)cc3)[C@@H]2C1	6.9
C[C@@H]1CCCCO[C@H](CN(C)C(=O)Nc2ccc3c(c2)OCO3)[C@H](C)CN([C@@H](C)CO)C(=O)c2cc(NS(=O)(=O)c3ccc(F)cc3)ccc2O1	-0.54
CN(C)CC#Cc1ccc([C@@H]2[C@@H](CO)N3CCCCN(C(=O)Nc4ccc(F)cc4)C[C@H]23)cc1	1.9
COc1cccc(S(=O)(=O)N2C[C@@H](O)COC[C@@H]3O[C@H](CC(=O)NCCCN4CCOCC4)CC[C@H]32)c1	0.45
C[C@H]1CN([C@@H](C)CO)S(=O)(=O)c2ccc(-c3cncnc3)cc2O[C@@H]1CN(C)C(=O)NC1CCCC1	-1.1
C[C@H](NC(=O)C[C@@H]1CC[C@H]2[C@@H](COc3ccc(NS(=O)(=O)c4ccc(Cl)cc4)cc3C(=O)N2C)O1)c1ccccc1	-0.47
O=C(Cc1cccnc1)N1CC(=O)N2[C@H](C1)[C@@H](c1ccc(/C=C/c3ccccc3)cc1)[C@@H]2CO	-4.7*
CN1CCCCN2[C@H](CO)[C@@H](c3ccc(C#Cc4ccccc4F)cc3)[C@@H]2C1	-8.6*
Cc1noc(C)c1S(=O)(=O)Nc1ccc2c(c1)CC(=O)N([C@@H](C)CO)C[C@@H](C)[C@@H](CN(C)Cc1ccc(Oc3ccccc3)cc1)O2	0.55
COc1cccc(C#Cc2ccc([C@@H]3[C@H](CO)N4C(=O)CN(C(=O)Cc5ccccc5)C[C@@H]34)cc2)c1	-0.78
COc1ccc(NC(=O)N2CCC3(CC2)CN(C(=O)c2cccnc2)[C@@H](CO)c2[nH]c4cc(OC)ccc4c23)cc1	-0.41
O=C(Nc1ccc2c(c1)OCO2)N1[C@@H]2CNC[C@H]1C2c1ccc(-c2ccncc2)cc1 (some centres not stated)	-3.2*!
COCC(=O)N(C)C[C@@H]1[C@@H](c2ccccc2)[C@H](CO)N1C(=O)Cc1ccncc1	0.34
C/C=C/c1ccc([C@H]2[C@H](CO)N3C(=O)CN(C(=O)c4cnccn4)C[C@@H]23)cc1	3.7
O=C(CC1CC1)N1CC(=O)N2[C@H](CO)[C@H](c3ccc(C#Cc4ccccc4)cc3)[C@H]2C1	-16*
C[C@@H](NC(=O)C[C@@H]1CC[C@H]2[C@@H](COC[C@H](O)CN2C(=O)Nc2cccc(Cl)c2)O1)c1ccccc1	1.1
COCC(=O)N1[C@H](C#N)[C@H](c2ccccc2-c2ccccc2F)[C@H]1CO	0.32
CC(C)CC#Cc1ccc([C@H]2[C@H](CO)N3C(=O)CN(C(=O)NC4CCCCC4)C[C@@H]23)cc1	0.26
COc1ccc(NC(=O)N2CC(=O)N3[C@@H](CO)[C@@H](c4ccc(Br)cc4)[C@@H]3C2)cc1	-0.38
Cc1cccc(S(=O)(=O)N[C@H]2CC[C@@H](CCNC(=O)Nc3cc(F)ccc3F)O[C@H]2CO)c1	1.2
O=C(c1cccnc1)N1CC(=O)N2[C@H](CO)[C@@H](c3ccc(-c4ccc(F)cc4)cc3)[C@H]2C1	-0.13
N#C[C@@H]1N[C@@H](CO)[C@@H]1c1ccc(C2=CCCCC2)cc1	0.9
Cc1ccccc1-c1ccc([C@H]2[C@@H](CO)N3CCCCN(C(=O)Nc4ccc(F)cc4)C[C@@H]23)cc1	-1.6
COc1ccc2c3c([nH]c2c1)[C@H](CO)N(S(=O)(=O)c1ccc(C)cc1)CC31CN(Cc2ccccc2)C1	0.46
N#C[C@H]1[C@H](c2ccccc2)[C@H](CO)N1C(=O)c1cccnc1	4.2
SMILES	IDE exosite inh
COc1cccc(-c2ccc(C3[C@@H]4CN(C(=O)C5CCOCC5)C[C@H]3N4)cc2)c1 (some centres not stated)	-7.1*!
COCC#Cc1ccc([C@H]2[C@@H](CO)N3CCCCN(Cc4cccnc4)C[C@H]23)cc1	0.66
Cc1ccccc1-c1ccc([C@@H]2[C@@H](CO)N3CCCCN(S(C)(=O)=O)C[C@@H]23)cc1	-18*
O=C(c1ccccn1)N1CC(=O)N2[C@H](CO)[C@@H](c3ccc(C#Cc4ccccc4)cc3)[C@H]2C1	-9.4*
COCC(=O)N1CCCCN2[C@H](CO)[C@H](c3ccc(C#Cc4cccnc4)cc3)[C@@H]2C1	-3.1*
CCC(=O)N1CCCCN2[C@H](CO)[C@H](c3ccc(C#Cc4ccccc4F)cc3)[C@@H]2C1	-5.9*
COc1ccccc1-c1ccc([C@@H]2[C@@H](C#N)N(C(=O)CN(C)C)[C@H]2CO)cc1	-12*
O=C1N[C@H](c2ccccc2)COCc2cnnn2CC[C@H]1Cc1ccc(C(F)(F)F)cc1	0.1
CC(C)NC(=O)N1[C@H](CO)[C@@H](c2ccccc2)[C@@H]1CN(C)C(=O)c1ccccc1	0.95
COc1cccc(-c2ccc([C@@H]3[C@@H](CO)N4C(=O)CN(C(=O)C5CC5)C[C@@H]34)cc2)c1	-15*
CN1CCN(C(=O)C[C@H]2C[C@H]3c4cc(NS(C)(=O)=O)ccc4O[C@H]3[C@@H](CO)O2)CC1	-0.27
CS(=O)(=O)N1CCCCN2[C@H](CO)[C@H](c3ccc(Br)cc3)[C@@H]2C1	0.76
CN1CCN(C(=O)C[C@@H]2CC[C@H]3[C@@H](COC[C@@H](O)CN3CC3CCCCC3)O2)CC1	1.4
O=C(c1cnccn1)N1CC(=O)N2[C@@H](CO)[C@H](c3ccc(-c4ccc(F)cc4)cc3)[C@@H]2C1	1.3
OC[C@@H]1[C@H](c2ccc(-c3ccccc3F)cc2)[C@H]2CN(Cc3ccncc3)CCCCN12	0.71
COc1ccccc1-c1ccc([C@@H]2[C@@H](CO)N3CCCCN(C(=O)c4ccncc4)C[C@H]23)cc1	-0.66
O=C(CC1CC1)N1CC(=O)N2[C@H](C1)[C@H](c1ccc(-c3cccnc3)cc1)[C@@H]2CO	0.43
CN1C(=O)c2cc(NC(=O)Cc3cccs3)ccc2OC[C@@H]2O[C@H](CC(=O)NCCCN3CCOCC3)CC[C@H]21	0.06
OC[C@@H]1[C@@H](c2ccc(-c3ccccc3)cc2)[C@@H]2CN(Cc3cncnc3)CCCCN12	0.47
COc1ccc(-c2ccc([C@H]3[C@@H](C#N)N(C(=O)C4CCCC4)[C@@H]3CO)cc2)cc1	3.2
CCCC(=O)N1C[C@H]2[C@@H](c3ccccc31)[C@@H](CO)N2C(=O)Nc1ccc(F)cc1	2.6
O=C(c1ccccn1)N1CC(=O)N2[C@@H](CO)[C@H](c3ccc(-c4cccc(F)c4)cc3)[C@@H]2C1	-0.064
C[C@@H]1CN([C@H](C)CO)C(=O)CCCn2nncc2CO[C@@H]1CN(C)Cc1cccc(C(F)(F)F)c1	0.26
C/C=C/c1ccc([C@H]2[C@@H](CO)N[C@@H]2CN(Cc2cccnc2)C(=O)C2CC2)cc1	-1.8
CN1C(=O)c2cc(NC(=O)Cc3cccs3)ccc2OC[C@H]2O[C@@H](CC(=O)NCCCN3CCOCC3)CC[C@@H]21	-0.5
O=C(Cc1ccccc1)N1CC(=O)N2[C@@H](CO)[C@H](c3ccc(-c4cccc(F)c4)cc3)[C@@H]2C1	-2.4
Cc1ccc(-c2ccccc2[C@@H]2[C@H](C#N)N(c3ncc(-c4ccccc4)s3)[C@H]2CO)cc1	-0.14
COc1cccc(-c2ccc([C@@H]3[C@@H](CO)N4CCCCN(C(=O)NC(C)C)C[C@H]34)cc2)c1	-6.6*
N#C[C@@H]1[C@@H](c2ccc(-c3ccccc3F)cc2)[C@H](CO)N1C(=O)c1ccccn1	0.9
O=S(=O)(c1ccc(F)cc1)N1CCCCN2[C@H](CO)[C@H](c3ccc(-c4cncnc4)cc3)[C@@H]2C1	-0.41

Assay outcomes from PubChem.
